Test results published in PubChem BioAssay AID374 (University of Pittsburgh Molecular Library Screening Center, 2006).
Hit rate of the full screen: of about 65,000 compounds, about 100 (0.15%) were called active. What follows is part of a selection rich in actives, with near analogues and random picks from the rest. Unmarked numbers belong to inactive results.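 How the source made its calls: active means inhibition above about 50% (limit read from the data); inconclusive means inhibition over screen mean plus 3 SD, below that limit; inactive means the rest.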

molecular target: Dual specificity protein phosphatase 1 (Homo sapiens) (UniProt P28562); assay: blockers of human DUSP1 activity – biochemical, in vitro, primary screen (AID 374); details: recombinant MKP-1, OMFP hydrolysis fluorescence; active compounds read high;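 compounds tested at a single concentration somewhere between 10 and 100 µM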;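 further: 0% = DMSO max control wells and 100% = wells with enzyme stopped by NaOH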
Sequence (P28562 whole entry, looked up): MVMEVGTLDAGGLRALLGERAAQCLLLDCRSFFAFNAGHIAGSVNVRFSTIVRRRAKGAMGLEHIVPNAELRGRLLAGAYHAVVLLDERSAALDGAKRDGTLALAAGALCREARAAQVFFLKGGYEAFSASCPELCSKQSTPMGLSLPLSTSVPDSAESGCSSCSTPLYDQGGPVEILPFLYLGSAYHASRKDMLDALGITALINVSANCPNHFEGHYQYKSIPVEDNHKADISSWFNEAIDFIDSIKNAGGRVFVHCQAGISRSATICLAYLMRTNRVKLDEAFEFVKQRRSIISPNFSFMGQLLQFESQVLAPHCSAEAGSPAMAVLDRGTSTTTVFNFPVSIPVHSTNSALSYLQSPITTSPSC

SMILES	inhibition
C=CCn1c(=O)c2ccccc2n2c(SCC(=O)N3CCCc4ccccc43)nnc12	12.1%
CCc1nc(C)cn1S(=O)(=O)c1cc(OC)c(C)cc1C	-31.2%
CCOc1ccc(OCc2ccc(C(=O)Nc3cccc(C)n3)o2)cc1	-1.14%
COc1ccccc1-n1cnc2cc(NS(=O)(=O)c3ccccc3)ccc21	-7.71%
Cc1cccc(N2CCN(C(c3ccccc3)c3nnnn3CC3CCCO3)CC2)c1C (stereo unspecified)	20.8%
Fc1ccc(OCc2nn3c(Cn4nnc5ccccc54)nnc3s2)cc1	17.2%
COc1ccccc1NC(=O)C1=C(C)NC2=C(C(=O)CCC2)C1c1ccc(C)o1 (stereo unspecified)	11.7%
COc1cccc(N2CCN(C3CC(=O)N(c4ccc(Cl)cc4)C3=O)CC2)c1 (stereo unspecified)	9.47%
COC(=O)C1=C(C)NC2=C(C(=O)c3ccccc32)C1c1ccc(-c2ccc(C(=O)O)cc2)o1 (stereo unspecified)	56% (active)
Cc1ccc(C(=O)NCCNS(=O)(=O)c2ccccc2)cc1	9.54%
O=C(NCC(F)(F)F)Nc1nnc(C(F)(F)F)s1	-9.86%
CCOC(=O)CSc1nnc(-c2ccco2)n1C	-29.8%
CCCN1C(=O)C(NS(=O)(=O)c2ccc(N)cc2)(C(F)(F)F)C(C(=O)OC)=C1C (stereo unspecified)	7.02%
NC(=O)CSc1oc(-c2cccs2)nc1S(=O)(=O)c1ccccc1	6.79%
COc1ccc(S(=O)(=O)N2CCCC2)c(C)c1C	2.42%
CC(C)Cn1c(CCC(=O)O)ccc1-c1cccs1	-3.65%
CSC1=NCCN1C(=O)c1ccc(S(=O)(=O)N2CCOCC2)cc1	-8.44%
CCN(CCCNC(=O)C1CCN(S(=O)(=O)c2cnc[nH]2)CC1)c1ccccc1	-3.93%
CCN(CC)S(=O)(=O)c1cccc(C(=O)Nc2cc(C)nn2-c2nc(C)cc(C)n2)c1	-26.4%

SMILES	inhibition
CCOC(=O)N1CCN(C(=O)c2ccc3nc4cc(Cl)ccc4c(=O)n3c2)CC1	-0.24%
Cn1c(SCC(=O)Nc2cccc(O)c2)nnc1-c1ccc(S(=O)(=O)N2CCOCC2)cc1	-24.3%
Cc1cc(C)c2c(c1)cc(C)c1nnc(SCC(=O)Nc3cc(C)on3)n12	8.08%
CCCC(NC(=O)c1ccccc1)c1nc2ccccc2n1Cc1ccc(C(=O)OC)o1 (stereo unspecified)	-11.6%
COc1cccc(N2C(=O)C3CCCN3C2c2ccc(F)cc2)c1 (stereo unspecified)	7.6%
COc1ccc(CCN2CNc3c(c(=O)n(C)c(=O)n3C)C2)cc1OC	-8.44%
CC(C)=C(NC(=O)c1ccco1)C(=O)NCCc1nc2ccccc2[nH]1	-31.3%
COc1ccc(S(=O)(=O)N2CCCC(C(=O)Nc3ccc(NC(=O)c4ccccn4)cc3)C2)cc1 (stereo unspecified)	32.2%
O=S1(=O)CC(NCc2ccccc2)C(Nc2ccc(Cl)cc2)C1 (stereo unspecified)	-10.7%
CCc1ccccc1NC(=O)CSc1nnc([C@@H](NC(=O)OC(C)(C)C)C(C)CC)o1 (stereo partly specified)	27.6%
COC(=O)[C@H](CCSC)NC(=O)Nc1ccc(OC)cc1	-29.3%
CCOc1cccc(NC(=O)C2CCCN(S(=O)(=O)c3ccc(OC)cc3)C2)c1 (stereo unspecified)	-15.6%
CCOC(=O)N1CCN(C(=O)c2ccc(CN(c3ccc(C)c(C)c3)S(C)(=O)=O)cc2)CC1	6.83%
Cc1ccc(C(=O)Nc2ccccc2C(=O)NC2CCCCC2)cc1S(=O)(=O)N1CCOCC1	15.1%
COc1ccc(NC(=O)c2c(SC)nsc2SC)cc1	0.33%
COc1cccc2cc(C(=O)N(C)C)c(=O)oc12	-3.65%
O=S(=O)(NCCOc1cccc2cccnc12)c1ccc(F)cc1	-4.61%
CCCc1[nH]nc2c1C(c1c(C)nn(-c3ccccc3)c1Cl)C(C#N)=C(N)O2 (stereo unspecified)	-4.58%
CCCCOc1ccc(C(=O)NCc2ccco2)cc1	-0.67%

SMILES	inhibition
Cc1nc2ccccc2cc1O	-1.94%
CC(C)[C@H](NC(=O)Nc1ccc(S(N)(=O)=O)cc1)C(=O)O	-4.12%
C[C@H](NC(=O)OC(C)(C)C)c1nnc(SCC(=O)Nc2ccc(Br)cc2)o1	13%
COc1cccc(-n2c(Cc3cc(=O)[nH]c(=O)[nH]3)nnc2SCC(=O)Nc2ccccc2)c1	6.14%
Cn1c(SCC(=O)c2cccs2)nnc1-c1ccco1	0.18%
CCCCn1c(SCC(=O)NCC2CCCO2)nc2ccc(N3CCOCC3)cc2c1=O (stereo unspecified)	20.6%
CCn1c(Cc2ccccc2)nnc1SCc1nc2ccccc2c(=O)[nH]1	7.32%
O=c1cc(CO)oc(CN2CCC(Cc3ccccc3)CC2)c1O	8.32%
CNC(=O)Nc1cc(C(C)(C)C)no1	-18.9%
Cn1c(C(=O)NCCN2CCc3ccccc3C2)cc2c(=O)[nH]c3ccccc3c21	31%
O=C(CSc1nc2[nH]ncc2c(=O)n1-c1ccccc1)N1CCCc2ccccc21	50.2% (active)
Cc1ccc2c(NC(=O)C3CC3)cccc2n1	3.59%
CCOC(=O)N1CCN(C(=O)CN(c2ccc(C)c(C)c2)S(=O)(=O)c2ccccc2)CC1	12.6%
CC1Cn2c(nnc2-c2cccs2)S1 (stereo unspecified)	-6.93%
O=c1c2ccccc2nc(CSc2nnnn2-c2ccccc2)n1-c1ccccc1	11.8%
COc1ccc(-c2nnc(SCC(=O)c3ccco3)n2-c2ccccc2)cc1	1.42%
CC1(C)CC(=O)C=C(NCCCN2CCCC2=O)C1	-21.7%
COc1ccccc1C1/C(=C(/O)c2ccc(C)cc2)C(=O)C(=O)N1Cc1ccco1 (stereo unspecified)	22.9%
